This note sets out measurements from PubChem BioAssay (NCATS).

Results filed as inconclusive are left out. Unmarked numbers belong to inactive results. Activity calls are given as the source filed them. The call rests on the fitted dose curve; in most records, active means well fitted curve in the direction sought with a large enough effect; inconclusive means small, poorly fitted or top-dose-only effect, or another doubt; inactive means no such curve, though single readings can be large; an effect the other way counts as inactive or inconclusive.

A short description of assay [1]: Quantitative High-Throughput drug screen in 47 multiple myeloma cell lines against the NCATS MIPE library collection: Delta47_JCRB cell viability assay (AID 1918925; further: nearly all actives have a fitted effect of over 45% in size). The gist of the method:
(§1)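 CellTiter-Glo luminescence (ATP) after 48 h compound exposure, 37C/5% CO2; 500 cells/well; MIPE 4.0 approved/investigational drugs pinned in; DMSO = 100%, media only = 0% viability.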

The nature of assay [2]: Quantitative High-Throughput drug screen in 47 multiple myeloma cell lines against the NCATS MIPE library collection: EJM_DSMZ cell viability assay (AID 1918926; further: nearly all actives have a fitted effect of over 30% in size). In outline: as §1
Assay [3] can be described thus: Quantitative High-Throughput drug screen in 47 multiple myeloma cell lines against the NCATS MIPE library collection: AMO1_DSMZ cell viability assay (AID 1918927; further: nearly all actives have a fitted effect of over 30% in size). The gist of the method:
as §1

Assay [4] in a line: Quantitative High-Throughput drug screen in 47 multiple myeloma cell lines against the NCATS MIPE library collection: ARP1_JJKsccF8 cell viability assay (AID 1918928; further: nearly all actives have a fitted effect of over 40% in size). The gist of the method: (§2)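 Myeloma cells, 500 per well, were exposed to MIPE 4.0 drugs by pin transfer for 48 h at 37 °C, 5% CO2. Viability was read as ATP luminescence with CellTiter-Glo, normalised to DMSO-only (100%) and medium-only (0%) wells.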

Assay [5] is described as follows: Quantitative High-Throughput drug screen in 47 multiple myeloma cell lines against the NCATS MIPE library collection: Karpas620_DSMZ cell viability assay (AID 1918959). Further: nearly all actives have a fitted effect of over 30% in size. In outline: (§3)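 Inhibition of cell viability is measured here. Each line was plated at 500 cells per well, treated with MIPE 4.0 drugs, kept 48 hours at 37C, then assayed for ATP content by CellTiter-Glo luminescence.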

Assay [6] can be described thus: Quantitative High-Throughput drug screen in 47 multiple myeloma cell lines against the NCATS MIPE library collection: KMM1_JCRB cell viability assay (AID 1918960). Further: nearly all actives have a fitted effect of over 30% in size. In outline: as §2
Assay [7] in a line: Quantitative High-Throughput drug screen in 47 multiple myeloma cell lines against the NCATS MIPE library collection: JIM3_ECACC cell viability assay (AID 1918963; further: nearly all actives have a fitted effect of over 35% in size). The gist of the method:
as §3

Assay [8] can be described thus: Quantitative High-Throughput drug screen in 47 multiple myeloma cell lines against the NCATS MIPE library collection: JIM1_ECACC cell viability assay (AID 1918964). The gist of the method:
as §1

The nature of assay [9]: Quantitative High-Throughput drug screen in 47 multiple myeloma cell lines against the NCATS MIPE library collection: Karpas25_ECACC cell viability assay (AID 1918968; further: nearly all actives have a fitted effect of over 35% in size). The gist of the method:
as §1

Assay [10] is described as follows: Quantitative High-Throughput drug screen in 47 multiple myeloma cell lines against the NCATS MIPE library collection: KMS27_JCRB cell viability assay (AID 1918970). Further: nearly all actives have a fitted effect of over 30% in size. The gist of the method: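 KMS27_JCRB myeloma cells, 500 per well, exposed 48 h at 37 C, 5% CO2 to MIPE 4.0 compounds. Viability from ATP by CellTiter-Glo luminescence, normalized to DMSO (100%) and medium-only (0%) wells.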

A short description of assay [11]: Quantitative High-Throughput drug screen in 47 multiple myeloma cell lines against the NCATS MIPE library collection: KMS12BM_JCRB cell viability assay (AID 1918971). Further: nearly all actives have a fitted effect of over 35% in size. In outline: as §3
Assay [12] can be described thus: Quantitative High-Throughput drug screen in 47 multiple myeloma cell lines against the NCATS MIPE library collection: KMS12PE_JCRB cell viability assay (AID 1918972). Further: nearly all actives have a fitted effect of over 30% in size. The gist of the method: (§4)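 qHTS of the MIPE 4.0 collection: 500 myeloma cells/well, 48 h drug exposure at 37C in 5% CO2, then CellTiter-Glo for 5 min at room temperature before luminescence reading.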

Assay [13] can be described thus: Quantitative High-Throughput drug screen in 47 multiple myeloma cell lines against the NCATS MIPE library collection: ARD_JJKsccE7 cell viability assay (AID 1918929). In outline:
as §1

Assay [14] in a line: Quantitative High-Throughput drug screen in 47 multiple myeloma cell lines against the NCATS MIPE library collection: JJN3_DSMZ cell viability assay (AID 1918966; further: nearly all actives have a fitted effect of over 50% in size). The gist of the method: as §1
Assay [15] in a line: Quantitative High-Throughput drug screen in 47 multiple myeloma cell lines against the NCATS MIPE library collection: H1112_PLB cell viability assay (AID 1918967; further: nearly all actives have a fitted effect of over 30% in size). In outline: as §1
The nature of assay [16]: Quantitative High-Throughput drug screen in 47 multiple myeloma cell lines against the NCATS MIPE library collection: KMS20_JCRB cell viability assay (AID 1918973). Further: nearly all actives have a fitted effect of over 45% in size. In outline: as §1
The nature of assay [17]: Quantitative High-Throughput drug screen in 47 multiple myeloma cell lines against the NCATS MIPE library collection: Karpas417_ECACC cell viability assay (AID 1918961). To be noted: Karpas417 myeloma viability, CellTiter-Glo ATP luminescence, 48 h; viability (% of DMSO): at 45.8 µM (top of the series). In outline:
as §4

Assay [18] is described as follows: Quantitative High-Throughput drug screen in 47 multiple myeloma cell lines against the NCATS MIPE library collection: INA6_PLB cell viability assay (AID 1918965; further: nearly all actives have a fitted effect of over 55% in size). The gist of the method: as §4
Assay [19] can be described thus: Quantitative High-Throughput drug screen in 47 multiple myeloma cell lines against the NCATS MIPE library collection: KMS21BM_JCRB cell viability assay (AID 1918974). The conditions noted are these: ATP luminescence, 48 h; viability: at 45.8 µM (top of the series) unless noted. In outline: as §1
Assay [20] can be described thus: Quantitative High-Throughput drug screen in 47 multiple myeloma cell lines against the NCATS MIPE library collection: KHM11_PLB cell viability assay (AID 1918962). Further: nearly all actives have a fitted effect of over 35% in size. The gist of the method:
as §3
Potency means the concentration at half of the fitted maximal effect.

As for `CCCCCCCCCC(=O)N[C@@H](Cc1c[nH]c2ccccc12)C(=O)N[C@H](CC(N)=O)C(=O)N[C@@H](CC(=O)O)C(=O)N[C@@H]1C(=O)NCC(=O)N[C@@H](CCCN)C(=O)N[C@@H](CC(=O)O)C(=O)N[C@H](C)C(=O)N[C@@H](CC(=O)O)C(=O)NCC(=O)N[C@H](CO)C(=O)N[C@@H]([C@@H](C)CC(=O)O)C(=O)N[C@@H](CC(=O)c2ccccc2N)C(=O)O[C@@H]1C`, the Potency result in [1], in [2], in assay [3], in [4], in assay [5] and in assay [6] was “inactive” each time. For the same molecule, the Potency result in [7], in assay [8], in assay [9], in [10], in assay [11] and in [12] was “inactive” in each case.
On to `CN1CCN(c2cc(C(=O)Nc3ccc4c(c3)-c3c(c(C(N)=O)nn3-c3ccc(F)cc3)CC4)c(Cl)cn2)CC1`, for which the Potency was 0.935 µM (active) in assay [1]; 0.833 µM (active) in assay [2]; 7.43 µM (active) in [3]; 16.6 µM (active) in [13]; 23.5 µM (active) in assay [5]; 20.9 µM (active) in assay [6]. In addition, the Potency in assay [7] was 6.62 µM (active); in [8] it was 8.33 µM (active); in [14], 0.235 µM (active); in assay [15], 2.35 µM (active); in assay [9], 2.35 µM (active); in [10] it was 7.43 µM (active). For the same molecule, the Potency in [11] is 23.5 µM (active); in assay [12], 20.9 µM (active); in assay [16] it was 2.96 µM (active).
Regarding `CC=CC1=C(C(=O)O)N2C(=O)[C@H](NC(=O)[C@H](N)c3ccc(O)cc3)[C@@H]2SC1`, the Potency entry in [1], in [2], in assay [4], in assay [6], in assay [17] and in [14] was “inactive” throughout. Moreover, the Potency entry in assay [11] and in assay [12] was “inactive” each time. Also, the Potency in assay [3] is 8.33 µM (active); in assay [5] it was 14.8 µM (active); in assay [16] it was 26.4 µM (active).
On to `CC(C)c1nn(-c2c(Cl)cccc2Cl)c2nc(Cc3ccc(OCCO)cc3)[nH]c(=O)c12`, for which the Potency in [1] is 0.166 µM (active); in assay [2], 0.132 µM (active); in assay [4] it was 0.118 µM (active); in assay [7] it was 0.166 µM (active); in assay [18], 0.0833 µM (active); in [14], 0.0833 µM (active). Further, the Potency in assay [15] was 0.235 µM (active); in [9], 0.0372 µM (active); in assay [11], 0.0743 µM (active); in assay [16] it was 0.166 µM (active). Besides, the Potency result in assay [3], in assay [5], in assay [6], in assay [17], in assay [10] and in assay [12] was “inactive” in each case. The Potency result in assay [19] is “inactive”.
Consider `CNC(=O)c1ccccc1Nc1nc(Nc2ccc(N3CCOCC3)cc2OC)ncc1Cl`, for which the Potency was 0.148 µM (active) in assay [1]; 13.2 µM (active) in [2]; 0.418 µM (active) in [3]; 0.935 µM (active) in assay [4]; 0.296 µM (active) in assay [6]; 7.43 µM (active) in assay [20]. For the same molecule, the Potency in [7] was 0.209 µM (active); in assay [8], 0.105 µM (active); in [18] it was 5.26 µM (active); in assay [14], 3.72 µM (active); in assay [9], 0.209 µM (active); in [10] it was 0.132 µM (active). Besides, the Potency was 13.2 µM (active) in assay [11], 1.05 µM (active) in assay [12], 2.35 µM (active) in assay [16] and 0.209 µM (active) in [19].
On to `CN(C)CCCN=c1c2ccccc2n(C)c2[nH]c(=O)n(C)c(=O)c12`, for which the Potency in [1] was 16.6 µM (active); in assay [2] it was 20.9 µM (active); in assay [3] it was 2.96 µM (active); in assay [4], 18.7 µM (active); in assay [6], 4.69 µM (active); in assay [20], 5.26 µM (active). In addition, the Potency was 3.72 µM (active) in assay [18]; 16.6 µM (active) in assay [14]; 16.6 µM (active) in assay [15]; 4.18 µM (active) in [11]; 5.9 µM (active) in [12].
Consider `Cn1cncc1[C@@](N)(c1ccc(Cl)cc1)c1ccc2c(c1)c(-c1cccc(Cl)c1)cc(=O)n2C`, for which the Potency is 6.62 µM (active) in assay [1]; 14.8 µM (active) in assay [2]; 7.43 µM (active) in assay [3]; 0.469 µM (active) in assay [4]; 5.9 µM (active) in assay [5]; 9.35 µM (active) in assay [6]. Moreover, the Potency in [7] was 16.6 µM (active); in [8], 0.935 µM (active); in [18] it was 4.69 µM (active); in assay [14] it was 8.33 µM (active); in [9] it was 4.18 µM (active); in assay [10], 7.43 µM (active). The Potency in [11] was 14.8 µM (active); in assay [12], 3.32 µM (active); in assay [16] it was 11.8 µM (active); in assay [19], 16.6 µM (active).
Consider `Cc1cc(Nc2cc(NC(=O)c3c(Cl)cccc3Cl)ccn2)nc(N)n1`, for which the Potency in assay [1] was 18.7 µM (active); in assay [2], 16.6 µM (active); in assay [3], 0.187 µM (active); in [4], 0.296 µM (active); in [6], 0.418 µM (active); in assay [17] it was 2.64 µM (active). The Potency in assay [20] is 8.33 µM (active); in [7], 0.469 µM (active); in [18] it was 0.935 µM (active); in assay [14], 0.743 µM (active); in assay [15], 1.05 µM (active); in assay [9], 13.2 µM (active). For the same molecule, the Potency in [11] is 18.7 µM (active); in [12], 0.166 µM (active); in assay [16], 10.5 µM (active); in [19] it was 0.418 µM (active).
With `CCN(CC)CCNC(=O)c1ccc2nc(-c3ccccc3)c(-c3ccc(CN4CCC(n5c(=O)[nH]c6ccccc65)CC4)cc3)nc2c1`, the Potency is 0.662 µM (active) in assay [1]; 18.7 µM (active) in assay [2]; 1.05 µM (active) in assay [3]; 2.64 µM (active) in assay [13]; 0.935 µM (active) in [5]; 1.66 µM (active) in [6]. For the same molecule, the Potency in [17] is 1.05 µM (active); in assay [20] it was 0.332 µM (active); in assay [7] it was 0.935 µM (active); in assay [8], 0.833 µM (active); in [14] it was 20.9 µM (active); in assay [15], 0.833 µM (active). Further, the Potency in [9] was 0.332 µM (active); in [10], 0.418 µM (active); in assay [11], 16.6 µM (active); in [12], 0.833 µM (active); in assay [16] it was 0.296 µM (active); in [19], 1.18 µM (active).
